Screening results: PubChem BioAssay, National Center for Advancing Translational Sciences (NCATS)
GRP78 ERSR act: qHTS for Inducers of the Endoplasmic Reticulum Stress Response (ERSR) in Human Glioma: qHTS; U87-MG GRP78 promoter luciferase reporter, 16 h; AID 602332, 2012; Potency, µM, for inactives: top-dose activation, hits mostly activators; actives 0.02% (n = 420,000); active = well fitted curve in the direction sought with a large enough effect; inconclusive = small, poorly fitted or top-dose-only effect, or another doubt; inactive = no such curve, though single readings can be large; an effect the other way counts as inactive or inconclusive; note: potency is the fitted concentration of half-maximal effect; series mostly up to about 76 µM; % of control where 0% means no effect; nearly all actives have a fitted effect of over 35% in size
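Stably transfected U87-MG glioma cells carrying a GRP78-based luciferase sensor; 16 h compound incubation. Luminescence end-point read 10 min after Bright-Glo addition at room temperature.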
Six1-Eya2 inh: qHTS Assay for Inhibitors of the Six1/Eya2 Interaction | activity change, % (test concentration not listed) | AID 651725, 2012 | actives 0.56% (n = 360,000) | Homeobox protein SIX1 (Homo sapiens) + Protein phosphatase EYA2 (Homo sapiens), … | AlphaScreen GST-Six1/His-Eya2 binding, biochemical; hits give low values; note: % is set by controls: 0 for no effect and ±100 for the full control effect
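Homogeneous AlphaScreen proximity assay pairing GST-Six1 with His-tagged Eya2 (added as 5X mix: 250 nM and 500 nM) in 50 mM Tris pH 8.0, 300 mM NaCl, 1 mM TCEP. Glutathione donor and nickel acceptor beads; 1 h, 37 °C, dark.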
RGS4 inh: Inhibitors of Regulator of G Protein Signaling (RGS) 4: qHTS; Potency, µM (doses to about 114 µM), without a hit: at the highest dose activity change, negative = inhibition, hits mostly inhibitors; Transcreener GDP fluorescence polarization, RGS4-accelerated GTP hydrolysis; AID 504845, 2011; Regulator of G-protein signaling 4 (Homo sapiens), P49798; actives 0.039% (n = 390,000); active = well fitted curve in the direction sought with a large enough effect; inconclusive = small, poorly fitted or top-dose-only effect, or another doubt; inactive = no such curve, though single readings can be large; an effect the other way counts as inactive or inconclusive; note: potency is the fitted concentration of half-maximal effect; % is set by controls: 0 for no effect and ±100 for the full control effect; nearly all actives have a fitted effect of over 75% in size
Target sequence (P49798 whole entry, looked up): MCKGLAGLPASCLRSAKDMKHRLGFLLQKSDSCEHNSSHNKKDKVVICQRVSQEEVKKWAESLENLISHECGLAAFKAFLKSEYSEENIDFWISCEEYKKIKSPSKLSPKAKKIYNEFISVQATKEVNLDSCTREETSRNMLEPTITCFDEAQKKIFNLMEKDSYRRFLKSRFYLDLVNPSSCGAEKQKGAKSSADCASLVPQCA
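MLSMR compounds (23 nl, pin-transferred) preincubated 10 min at room temperature with a 500nM (2x) first reagent, then RGS4 at 900nM (2x) plus Transcreener GDP mix added; fluorescence polarization (620/688 nm) read before and after 90 min at 30 °C.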
Akt phos inh: HTS Assay for Inhibitors of Akt Phophorylation: Primary Screen; Neuro2A IGF-stimulated pAkt S473 HTRF, 20 min; hits give low values; activity change, % for hits at 50 µM; actives 0.32% (n = 360,000); in the data active = activity change below about -80%; inconclusive = mostly about -51% to -80%; note: % is set by controls: 0 for no effect and ±100 for the full control effect
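Single-point screen (50 µM final compound) in Neuro2A cells stimulated 20 min with 6 nM IGF at 37 deg C. After lysis, Ser473-phosphorylated Akt read by HTRF (ex 330 nm, em 615/665 nm) as the 665/615 ratio.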
CtBP-E1A blk: qHTS Assay for Inhibitors of the CtBP/E1A Interaction; CtBP / adenovirus E1A interaction (AlphaScreen); AlphaScreen GST-E1A/His-CtBP binding, 1536-well; hits give low values; activity change, % (no concentration beside the values); actives 0.49% (n = 340,000); AID 651724, 2012; note: % is set by controls: 0 for no effect and ±100 for the full control effect
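In 5 uL wells, 23 nL compound meets equimolar GST-E1A and His-CtBP (5X stock 125 nM each) for 2 h, 37 °C. Beads (5X, 50 ug/mL) then 1 h, 37 °C, dark.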
* = called active by the depositor; i = inactive; ? = inconclusive; / = no result given; [ ] = another dose, or the depositor's remark. Shown are actives, neighbours in structure and some others; about 0.88% of the full set was active somewhere. Cut-off read from the data, not from the text of the source, unless noted: active = activity change below about -65%; inconclusive = mostly about -30% to -63%; inactive = weaker than that.

SMILES | GRP78 ERSR act | Six1-Eya2 inh | RGS4 inh | Akt phos inh | CtBP-E1A blk
Nc1ccccc1C(=O)N=Nc1[nH]c(N)c2ccccc12 | -4.9% | -76.2* | 4.8% | i | -87.1*
COc1cc(OC)c2nc(-c3cc4c(c(OC)c3)OCCN(C(=O)C(C)c3n[nH]c(=O)c5ccccc35)C4)cc(C)c2c1 (stereo not given) | -2.7% | / | / | / | /
COc1cc(/C=N/NC(=O)c2cncc(Br)c2)cc([N+](=O)[O-])c1O | -6.9% | -91.3* | 18.1%[11.4 µM] | i | -96.0*
Cc1[nH]nc2nc(SCC(=O)NCC3CCCO3)n(-c3ccc(Br)cc3)c(=N)c12 (stereo not given) | -2.1% | -65.0* | 15.4% | i | ?
COc1cc(NS(=O)(=O)c2ccc(Nc3nc(-c4ccccn4)cs3)cc2)nc(OC)n1 | -0.8% | -79.5* | 3.4% | i | -76.1*
COc1ccc(Cc2nnc(N/N=C/c3ccc(O)cc3O)[nH]c2=O)cc1OC | -5.4% | -87.6* | 1.6% | i | -93.1*
COc1cccc(C(=O)N(Cc2cc3cc4c(cc3nc2N(C)C)OCO4)CC2CCCO2)c1 (stereo not given) | -3.1% | / | / | / | /
CC#C[C@]1(O)CC[C@H]2C3CCC4=CC(=O)CCC4=C3[C@@H](c3ccc(N(C)C)cc3)C[C@@]21C (stereo not given in full) | -2.2% | / | ? | / | /
CCN(CC)/[N+]([O-])=N/OCOC(=O)C(C)c1ccc(CC(C)C)cc1 (stereo not given) | -1.4% | / | / | / | /
COc1cc2nc(CN(C)Cc3nc4ccccc4c(=O)[nH]3)[nH]c(=O)c2cc1OC | -0.1% | -66.2* | -17.5% | i | -66.3*
COc1ccnc(CSC(N)=Nc2cccc(C(F)(F)F)c2)c1 | 1.5% | -66.9* | -36.4% | i | -6.6
COc1cc(C(=O)Oc2ccc(Br)cc2C(=S)N2CCOCC2)cc(OC)c1OC | -1.7% | -83.4* | ? | i | -71.3*
Cc1ccc(/C=N/Nc2nnc(Cc3ccccc3)c(=O)[nH]2)o1 | 2.1% | -25.9 | 5.1% | i | ?
COC1=C(Nc2ccc(OC)cc2)C(=O)C(OC)=C(Nc2ccc(OC)cc2)C1=O | 0.8% | -3.9 | 5.4% | i | -10.5
Cc1ccc(NC(=O)CC2S/C(=N/N=C3/NC(=O)CS3)NC2=O)cc1 (stereo not given) | -5.1% | -74.9* | 3.1% | i | -22.6
CCCCN1CC[C@H]2C=CC[C@@H](C(=O)NC3CCCCC3)[C@H]2C1=O | 0.8% | / | / | / | /
COc1cccc(C(=O)c2c[nH]c(C(=O)NCc3ccco3)c2)c1 | 0.7% | -14.6 | -2.6% | -112.2%* | -2.5
COC(=O)c1cc(NS(=O)(=O)c2ccc(N3CCCCC3)c([N+](=O)[O-])c2)cc(C(=O)OC)c1 | -6.3% | -23.4 | ? | -98.4%* | -17.1
O=C1C=C(NCCc2cc(Br)c(O)c(Br)c2)C(=O)c2ncccc21 | -6.1% | -85.5* | ? | i | -91.7*
N#C/C(=C\c1ccc(OCc2ccccc2)cc1)C(N)=O | 7.5% | -4.3 | ? | i | -16.0
COc1cccc(CN2Cc3cccc4c3[C@H](C=CC4)CC2=O)c1 | -5.2% | / | / | / | /
Nc1c(S(=O)(=O)c2ccccc2)c2nc3ccccc3nc2n1/N=C/c1cccc(O)c1 | -10.0% | -74.6* | -22.5% | i | -84.3*
Cn1c(=O)cc2c3c(c(N4CCCCC4)ccc31)C(=O)c1ccccc1-2 | 0.1% | ? | 11.5% | i | /
CC(=O)NCC(=O)NCC1Cc2cc(C)cc(-c3ccccn3)c2O1 (stereo not given) | -1.3% | / | / | / | /
Nc1cccc2cccnc12 | -2.7% | / | / | / | /
SMILES | GRP78 ERSR act | Six1-Eya2 inh | RGS4 inh | Akt phos inh | CtBP-E1A blk
COc1cc(C)c(CN2CCOc3ccc(C(O)c4cccnc4)cc3C2)cc1C (stereo not given) | -5.3% | / | / | / | /
Cc1ccc2oc(-c3ccc(C)c(NC(=O)COc4ccc(Cl)cc4)c3)nc2c1 | 1.0% | / | / | / | /
Nc1sc2c(c1C(=O)NC1CCS(=O)(=O)C1)CCC2 (stereo not given) | -3.7% | -10.4 | -41.0%[11.4 µM] | -129.9%* | -2.6
Cc1ccc(O)c2ncccc12 | -2.6% | / | / | / | /
CC1(c2ccccc2)NC(=O)N(CC(=O)Nc2nc(-c3ccccn3)cs2)C1=O (stereo not given) | -2.5% | -91.1* | -16.5% | i | ?
O=C(O)c1ccc2c(c1)[C@@H]1C=CC[C@@H]1[C@H](c1ccccn1)N2 | -6.8% | -77.2* | ? | i | -15.9
O=C1c2ccccc2C(=O)c2c1cccc2N1CCCC1 | 2.6% | -86.9* | -12.7% | i | -89.2*
CCCCCC/C=N/Nc1nnc(Cc2ccc(OC)c(OC)c2)c(=O)[nH]1 | -2.7% | -73.9* | 16.1% | i | ?
Cc1ccccc1N=Nc1ccc(O)c2ncccc12 | -1.2% | ? | 7.7% | i | -25.9
CC[n+]1c(/C=C/C=C2/N(C)c3ccccc3C2(C)C)sc2ccccc21 | -14.7% | / | 21.2µM* | / | /
COc1ccc(/C=C/C(=O)Oc2ccc(C)c(C)c2)cc1OC | -5.2% | -5.1 | -8.7% | i | ?
Cc1nonc1NC(=O)c1ccc(Cl)c(S(=O)(=O)N2CCCCC2)c1 | -3.0% | 1.3 | -0.7%[11.4 µM] | -98.4%* | 4.8
Cc1ccsc1C(=O)N(Cc1cc2ccc(F)cc2nc1N1CCC(O)CC1)CC1CCCO1 (stereo not given) | -1.0% | / | / | / | /
O=C(NCCc1ccccc1)[C@@H]1CC=C[C@@H]2CCN(C3CC3)C(=O)[C@@H]21 | -3.6% | / | / | / | /
C/C(=N\O)c1ccc(OCC(=O)N2CCCCC2)cc1 | -3.7% | / | / | / | /
CC(=O)NC(O)C(=O)c1ccccc1 (stereo not given) | -1.4% | 4.9 | 7.5% | -109.1%* | -0.8
Cc1ccc(NC(=O)CSc2nnc(-c3ccccc3)n2C)cc1 | -5.2% | / | / | / | /
COc1ccc(NC(=O)C2CCCN(c3nnc(C)c4c(C)n(-c5ccccc5)nc34)C2)cc1Cl (stereo not given) | -9.6% | / | 25.6% | / | /
Cc1c(CCC(=O)O)c(=O)oc2c(C)c3occ(-c4ccc(Cl)cc4)c3cc12 | 3.2% | -86.3* | -24.1% | i | -80.6*
COc1cc(=O)n2c(c1C(=O)N(C)Cc1nccs1)CCN(Cc1ccc(F)c(F)c1)CC2 | -1.7% | / | / | / | /
O=Cc1ccc(OC(=O)c2cccnc2)cc1 | -2.6% | -65.2* | -2.4% | i | -9.5
COc1ccccc1S(=O)(=O)Cc1ccc(C(=O)N2CCN(c3ccccc3)CC2)o1 | -3.2% | -17.6 | -17.8% | -124.0%* | -19.9
C/C(=N\O)c1ccc2c3c([nH]c2c1)CCCC3 | -14.6% | -16.9 | -25.6% | -90.2%* | -15.1
O=C(Nc1cccc2ccccc12)/C(=C/c1ccc([N+](=O)[O-])cc1)NC(=O)c1ccccc1 | -4.2% | -8.5 | -11.7% | i | -4.3
